Assay outcomes: PubChem, several laboratories
IDE cell inh = inhibitors of human insulin-degrading enzyme in cells. P14735. HEK cells, FAbetaB cleavage, fluorescence polarization. inhibition, % at 5.59 µM. actives 0.41% (n = 320,000);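 active = percent inhibition above the average of all tested compounds plus 3 SD, set per screening campaign, cut at about 16% in these data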;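 note: IDE supplied by intact live HEK cells; FP after avidin binding of uncleaved biotin substrate so inhibition keeps polarization high; 0% = DMSO wells and 100% = 60 µM reference IDE inhibitor Ii1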
CaV13 FRET inh = Primary screen for inhibitors of IQ motif and Ca2+-dependent inactivation inhibitor domain binding in CACNA1D, Förster resonance energy transfer in living cells, …. HEK cells, CFP/YFP FRET ICDI-IQ, plate reader, 10 min; percent FRET-ratio fall versus neutral wells. inhibition, % at 12.3 µM. actives 0.098% (n = 340,000). AID 743397;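 active = mean replicate inhibition of at least 30% and at least 1% of replicates passing that level; inconclusive = only one of the two criteria is met; inactive = neither criterion is met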;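 note: 0% = median of the neutral control wells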
ALR inh = inhibitors of human sulfhydryl oxidase ALR. P55789. purified ALR, DTT oxidation, H2O2 HRP-luminol luminescence. inhibition, % (test concentration not listed). actives 3.8% (n = 290,000);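 active = mean replicate inhibition above about 79%, with every replicate also reaching it, limit read from the data; inconclusive = only one of the two criteria met; inactive = mean below limit and not every replicate reaching it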
Target sequence (P55789 whole entry, looked up): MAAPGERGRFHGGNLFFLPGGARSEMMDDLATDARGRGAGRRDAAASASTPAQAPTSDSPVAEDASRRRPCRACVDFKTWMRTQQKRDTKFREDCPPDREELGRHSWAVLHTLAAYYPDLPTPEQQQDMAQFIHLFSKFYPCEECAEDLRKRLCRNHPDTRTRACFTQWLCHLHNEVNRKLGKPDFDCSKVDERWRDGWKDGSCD
PfM18AAP inh = blocks P. falciparum M18 aspartyl aminopeptidase; recombinant PfM18AAP, H-Glu-NHMec fluorogenic cleavage; inhibition, % at 7.35 µM; actives 1.2% (n = 290,000);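 active = inhibition above the campaign mean inhibition over all tested compounds plus 3 SD, cut at about 28% in these data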;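 note: 0% = plate median of test compound wells and 100% = 2 mM ZnCl2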
PolyA inh = inhibitors of polyadenylation in S. cerevisiae | activity score, % at 12 µM | actives 0.02% (n = 300,000) | S. cerevisiae SKY197-pL101 polyadenylation reporter, beta-gal luminescence; efflux-impaired pdr1/pdr3 knockout yeast; score 100 = 6 SD above DMSO;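 active = lowest replicate activity score at least 50, where 100 means six control SD above control mean; inconclusive = lowest score under 50 but half or more replicates reach 50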;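 note: yeast exposed to compound for 9 h at 30 °C; higher score means more reporter readthrough which indicates perturbed polyadenylation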
IDE cell activ = boosts human insulin-degrading enzyme activity in HEK cells; FAbeta-B cleavage, fluorescence polarization; 0% vehicle, 100% cell-free pure enzyme wells; activation, % at 5.96 µM; actives 0.073% (n = 340,000);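 active = activation above the mean of all tested compounds plus 3 SD, set per screening campaign, cut at about 17% in these data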
IDE inh confirm = confirmation of human insulin-degrading enzyme inhibitors in cells. shares compounds with IDE cell inh. HEK cells, FAbetaB cleavage, fluorescence polarization. inhibition, % at 5.59 µM. actives 51% (n = 1,200);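 active = mean inhibition across triplicate wells above the cutoff set by the earlier primary insulin-degrading enzyme screen, cut at about 16% in these data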;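 note: 0% = DMSO wells and 100% = 60 µM reference IDE inhibitor Ii1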
HEK cytotox = HEK cell cytotoxicity, counter-screen for IDE inhibitors; HEK293 cytotoxicity, ATP luminescence; AID 449730; inhibition, % at 5.59 µM; shares compounds with IDE cell inh; actives 28% (n = 1,200); in the data active = inhibition above about 22%;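 note: 0% = vehicle wells and 100% = reference cytotoxic drug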
* hit, by the source's call; ? = inconclusive; . = no result shown; + = active, no number. In the library only some 4.1% were active in any assay of this set; here they are far more common.

SMILES	IDE cell inh	CaV13 FRET inh	ALR inh	PfM18AAP inh	PolyA inh	IDE cell activ	IDE inh confirm	HEK cytotox
COc1ccc(F)cc1-c1cc(NC=O)c2ncc(-c3cc(OC)c(OC)c(OC)c3)n2c1	.	-4	.	.	.	.	.	.
O=C(CSc1nc(-c2ccc(F)cc2)cs1)NCC1CCCO1 (stereo not drawn)	2	-6	-8	.	.	3	.	.
Cc1cccc(C=Nc2ccc3c4c(cccc24)CC3)c1O	33*	-7	-16	-4	1	-1	9	3
CCC1(C)NC(=O)N(CC(=O)NCC(=O)Nc2c(C)cc(C)cc2C)C1=O (stereo not drawn)	1	-5	.	.	.	5	.	.
COc1ccccc1CNC(=O)C1CCN(S(=O)(=O)c2c(C)noc2C)CC1	-2	-5	-8	0	15	-3	.	.
CC(=O)c1ccc(NCC(=O)N2CCN(c3ccccc3)CC2)cc1	21*	-3	6	12	.	-17	7	9
CCC(C)(C)n1nnnc1C(c1cccs1)N1CCc2ccccc21 (stereo not drawn)	-3	-9	44	0	2	0	.	.
CC1CCCCC1NC(=O)CCCCn1c(=O)[nH]c2ccsc2c1=O (stereo not drawn)	-6	-3	-24	-7	-21	1	.	.
COc1ccc(N=Cc2sc(O)c3ccccc23)cc1	61*	-9	35	8	-6	-66	90*	10
CCSC1=NSC2=NC(=O)/C(=C\c3coc4ccccc4c3=O)C(=N)N12	55*	-18	98*	7	.	-65	51*	6
O=C(O)Cc1sc(NC2CCCCC2)nc1-c1ccc(Cl)cc1	20*	-2	-1	-9	-4	8	-3	11
CN(C(=O)c1ccc2nc(N)sc2c1)c1ccccc1	3	11	-1	7	11	2	.	.
CC1(C)CC(=O)C/C(=N/NC(=O)c2ccc(-c3ccccc3)cc2)C1	18*	-5	0	8	7	-11	14	5
O=C(O)c1cccc(-c2ccc(/C=N/Nc3ccc([N+](=O)[O-])cc3)o2)c1	18*	-26	19	18	-17	-10	22*	10
N#C/C(=C(/O)CSc1ccccn1)c1nc2ccccc2s1	30*	-64	82*	16	2	-1	5	6
Cc1nn(C2CC(O)C(O)C(CO)O2)c(=O)[nH]c1=O (stereo not drawn)	.	-5	.	.	.	3	.	.
N#C/C(=C\c1ccc(N2CCOCC2)o1)C(=O)NCCc1ccccc1	72*	+	89*	7	-21	-140	78*	8
Cc1ccc2[nH]c(C)c(CCNC(=O)c3cc4cc([N+](=O)[O-])ccc4oc3=O)c2c1	1	-18	10	3	-10	-1	.	.
CC1(S(=O)(=O)O)CC(=O)c2ccccc2C1=O (stereo not drawn)	43*	-5	93*	1	18	-9	116*	29*
Cc1[nH]c2ccccc2c1/C=N/NC(=O)CNC(=O)Cc1ccccc1	3	-3	32	8	-1	6	.	.
O=C(Cc1ccccc1Cl)c1ccccc1	.	-2	.	.	.	6	.	.
Cc1ccc(/C=C/c2ccc(N(C)C)cc2)[n+](C)c1	18*	-28	99*	7	2	-10	25*	91*
COc1cc2ncnc(NCc3cccc(F)c3F)c2cc1OC	18*	-5	4	-4	-5	-9	1	13
COC(=O)c1cc(Sc2cccc(Cl)c2Cl)ccn1	19*	-5	4	13	-8	-14	0	12
C[C@H]1CN([C@@H](C)CO)C(=O)CCCn2nncc2CO[C@H]1CN(C)S(=O)(=O)c1ccc(Oc2ccccc2)cc1	.	-8	.	.	.	.	.	.
SMILES	IDE cell inh	CaV13 FRET inh	ALR inh	PfM18AAP inh	PolyA inh	IDE cell activ	IDE inh confirm	HEK cytotox
COc1ccc(Cl)cc1NC(=O)COC(=O)C1=NNC(=O)CC1	0	-7	-1	.	.	2	.	.
Cc1cccc(NC(=O)/C(=C\c2ccc([N+](=O)[O-])o2)NC(=O)c2ccc(Cl)cc2)c1	17*	-5	-22	-1	.	-4	6	13
N#C/C(=C\c1cccc([N+](=O)[O-])c1)C(=O)NCc1ccc(Cl)cc1	.	-3	.	3	.	-5	.	.
O=C(Nc1ccc2c(c1)CCC2)C1CCN(c2c3c(nc4ncnn24)CCC3)CC1	42*	-4	12	-2	30	-42	13	51*
Oc1ccc(Cl)cc1C=Nc1ccc2c3c(cccc13)CC2	42*	-5	.	7	-10	-3	0	11
Cc1cc(C(=O)COC(=O)c2ccc(O)cc2)c(C)n1-c1ccccc1F	-1	-7	.	0	7	3	.	.
O=C(NNC(=O)C1CCN(C(=O)Nc2ccccc2)CC1)c1ccc([N+](=O)[O-])cc1	-3	-1	-3	.	.	1	.	.
Cc1ccc(C(=O)N/N=C/c2ccc(OC(=O)c3ccccc3Cl)cc2)cn1	7	-4	-15	12	-6	-1	.	.
CSc1ccc(CNc2ccccn2)cc1	0	.	0	-19	10	2	.	.
O=C(Nc1ccc2ccccc2c1)c1ccc2[nH]c(=O)c(=O)[nH]c2c1	20*	-3	.	3	-14	-19	13	10
COc1ccc(N2C(=O)/C(=C3/C=CC=CN3C)SC2=S)cc1	1	-6	60	-4	4	5	.	.
Cc1ccc(NC(=O)c2ccc(=O)[nH]n2)cc1C	6	-20	-13	6	-7	0	.	.
O=C(O)c1ccc(-c2ccc(/C=N/Nc3ccc([N+](=O)[O-])cc3)o2)cc1	21*	-55	5	11	-3	-33	41*	8
Nc1cc(N)nc(SCc2nnnn2-c2ccc(Cl)cc2)n1	-4	-14	-26	0	-2	4	.	.
C[C@H](CO)N1C[C@H](C)[C@@H](CN(C)Cc2ccncc2)Oc2c(NC(=O)Cc3ccccc3)cccc2C1=O	-3	-11	-2	.	.	1	.	.
CCC(CO)[n+]1c(C)cc(/C=C2\Sc3ccccc3N2Cc2ccccc2)cc1C (stereo not drawn)	43*	1	98*	27	.	-37	54*	100*
O=c1cc(CO)oc(C(Nc2ccccn2)c2ccsc2)c1O (stereo not drawn)	9	.	-23	2	1	.	.	.
CCN(CC(=O)N1CCOCC1)S(=O)(=O)c1cc(Cl)ccc1Cl	0	-2	2	-11	0	2	.	.
